KKLEB cytotox – reduces viability of KKLEB cystic fibrosis airway cells; KKLEB CF airway cells viability, ATPlite luminescence, overnight; active compounds read low; cells stimulated with P. aeruginosa culture filtrate; activity change (cytotoxicity), % at 5 µM; hit rate 0.36% among 360,000;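 active means corrected activity change at or below -50% at 5 µM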
CF NFkB block – cystic fibrosis NF-kB activation inhibition; KKLEB NF-kB-GFP reporter, PAF-induced, GFP fluorescence overnight; inhibition, % at 5 µM; hit rate 0.86% among 360,000; AID 588850;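 active means at least 50% inhibition at 5 µM, scaled per plate between neutral and stimulator controls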;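 further: PAF is a Pseudomonas aeruginosa culture filtrate used as stimulus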
Peg3 prom inh – inhibitors of Peg3 promoter | HeLa PEG-Prom luciferase reporter, luminescence, overnight | inhibition, % at 20 µM | hit rate 1.7% among 360,000 | AID 588405;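 active means inhibition of at least 50% at 20 µM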
Shn3 3UTR inh – reduces Shn3 3'UTR luciferase signal in osteoblasts; Clone20 osteoblast Shn3 3'UTR firefly luciferase, 24 h; inhibition, % at 12.5 µM; hit rate 0.52% among 360,000; AID 588674;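 active means mean inhibition of at least 75% with every replicate also reaching 75%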
HIF-2a inh – inhibitors of HIF-2a; 786-0 RCC cells HIF-2a reporter, luciferase luminescence, overnight; inhibition, % at 18.8 µM; hit rate 0.72% among 360,000; AID 624352;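 active means inhibition of the luminescence signal of 40% or more relative to plate controls, in a single-dose primary screen at 18.75 µM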
CF NFkB inh conf – confirmation of cystic fibrosis induced NF-kB inhibitors; shares compounds with CF NFkB block; KKLEB CF airway cells, PAF-induced NF-kB-GFP fluorescence, overnight; inhibition, % at 5 µM; hit rate 64% among 1,300; AID 602472; in the data active means inhibition above about 40%;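 further: stimulus PAF is a Pseudomonas aeruginosa filtrate and not platelet activating factor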
A number is an active result; 0 = inactive; - = not tested or not shown. The list is not random: actives were taken first. Their share in the collection is about 2.6%.

SMILES | KKLEB cytotox | CF NFkB block | Peg3 prom inh | Shn3 3UTR inh | HIF-2a inh | CF NFkB inh conf
Cc1ccc2[nH]c(O)c(N=NC(=O)C(C)n3cnc4ccccc4c3=O)c2c1 (stereo unspecified) | 0 | 0 | 0 | 0 | 0 | -
Cc1ccc(-c2nnc(SCCC(=O)N3CCOCC3)o2)cc1 | 0 | 0 | 0 | 0 | 0 | -
CCCCN(C(=O)c1ccc(N2CCCC2=O)cc1)c1c(N)n(Cc2ccccc2)c(=O)[nH]c1=O | 0 | 58.2 | 0 | 0 | 0 | 0
COc1ccc(/C(C)=N/OCC(=O)N2CC3(C)CC2CC(C)(C)C3)cc1 (stereo unspecified) | 0 | 0 | 0 | 0 | 0 | -
O=C(Nc1ccc2ccccc2c1)c1ccccc1O | 0 | 52 | 0 | 0 | 0 | 79
Cc1ccc(Cc2c(-c3ccco3)nc3c(C)cc(Br)cn23)cc1 | 0 | 51.3 | 0 | 0 | 0 | 0
O=C(O)c1ccccc1NC(c1ccccc1)c1ccc2cccnc2c1O (stereo unspecified) | 0 | 0 | 0 | 0 | 0 | -
CN(C)CCCNC(=O)c1ccc(-c2cc(O)c3ncccc3c2)cc1 | 0 | 0 | 0 | 0 | 0 | -
O=S(=O)(Nc1ccc(Br)cc1)c1cccc2nonc12 | 0 | 0 | 0 | 0 | 0 | -
CCCCOC(=O)C1=C(C)NC(=O)NC1c1ccc2c(c1)OCO2 (stereo unspecified) | 0 | 0 | 0 | 0 | 0 | -
COc1ccc2c(c1)c(C(C)=O)c(C)n2-c1ccc(C(C)=O)cc1 | 0 | 64.0 | 0 | 0 | 0 | 74.5
Cc1ccc(S(=O)(=O)NC(=O)COc2ccccc2C)c(C)c1 | 0 | 0 | 0 | 0 | 0 | -
CC(C)(C)OC(=O)NCCCCCNC(=O)c1nc[nH]c1C(=O)NCC(=O)OCc1ccccc1 | 0 | 74 | 74 | 0 | 0 | 72
Cc1ccccc1NNC(=O)C(=O)NNc1ccccc1C | 0 | 0 | 0 | 0 | 0 | -
Cc1c(C(=O)N2CCC(Cc3ccccc3)CC2)cccc1[N+](=O)[O-] | 0 | 51 | 0 | 0 | 0 | 43
Cc1cccc(-c2noc(CN(C(=O)c3ccc4c(c3)OCO4)C(C)C)n2)c1 | 0 | 0 | 0 | 0 | 0 | -
COc1ccc(-c2nc(N3CCOCC3)nc3n[nH]c(N)c23)cc1 | 0 | 69 | 0 | 0 | 0 | 56
CC(C)N(C(=O)[C@H]1C[C@H](CC(=O)NCc2cccc(C(F)(F)F)c2)C(=O)N2CCc3c([nH]c4ccc(Cl)cc34)[C@]12C)C(C)C | 0 | 60.0 | 59.1 | 0 | 0 | 0
CN1C2C=CC(=O)C1C1C(=O)N(c3ccccc3)C(=O)C12 (stereo unspecified) | 0 | 62 | 0 | 0 | 0 | 0
O=C(NC1CCOc2ccccc21)c1ccccn1 (stereo unspecified) | 0 | 0 | 0 | 0 | 0 | -
CCOc1cc(/C=N\NC(=O)c2ccc(NC(=O)C(C)(C)C)cc2)ccc1OC(=O)c1ccc(C)cc1 | 0 | 0 | 0 | 0 | 0 | -
C=CC(=O)N1c2ccccc2Sc2ccc(NC(=O)OCC)cc21 | 0 | 80 | 95 | 0 | 0 | 0
Cc1cccc(C(=O)N[C@H](C(=O)Nc2nc3ccccc3[nH]2)C(C)C)c1 | 0 | 65.7 | 0 | 0 | 0 | 83.4
CCOC(=O)c1cccc(NS(=O)(=O)c2ccc(NC(C)=O)cc2)c1 | 0 | 51.6 | 0 | 0 | 0 | 44.0
Cc1cc(C)cc(NC(=O)CSc2nc3nc(C)cc(C)n3n2)c1 | 0 | 0 | 0 | 0 | 0 | -
SMILES | KKLEB cytotox | CF NFkB block | Peg3 prom inh | Shn3 3UTR inh | HIF-2a inh | CF NFkB inh conf
COc1ccc2c(c1OC)C(=O)OC2Nc1nc(-c2ccc([N+](=O)[O-])cc2)cs1 (stereo unspecified) | 0 | 0 | 0 | 0 | 0 | -
O=C1c2ccccc2C(=O)c2[nH]cnc21 | 0 | 0 | 0 | 0 | 0 | -
O=C(NCc1ccc(Cl)cc1)c1ncn[nH]1 | 0 | 0 | 0 | 0 | 0 | -
CN1CCN(C(=O)c2cccn(Cc3ccc(C(F)(F)F)cc3)c2=O)CC1 | 0 | 0 | 0 | 0 | 0 | -
COc1cc2c(c(OC)c1OC)-c1ccc(SC)c(=O)cc1C(NC(=O)C(F)(F)F)CC2 (stereo unspecified) | 0 | 56 | 0 | 0 | 0 | 84
Cc1nn(Cc2c(Cl)cccc2Cl)c(C)c1NC(=O)c1cnn2c(C(F)F)cc(-c3ccccc3)nc12 | 0 | 0 | 0 | 0 | 0 | -
C=C1C[C@H]2[C@@H]3C=C(C)C4=CC(=O)CC[C@]4(C)[C@H]3CC[C@]2(C)[C@@]1(OC(C)=O)C(C)=O | 0 | 68 | 0 | 0 | 0 | 0
O=C1/C(=C/c2ccc(O)c([N+](=O)[O-])c2)SC(=S)N1Cc1ccccc1 | 0 | 0 | 0 | 0 | 0 | -
COc1cc2c(c(OC)c1OC)-c1ccc(NC(=O)c3ccc(F)cc3)c(=O)cc1[C@@H](NC(C)=O)CC2 | 0 | 0 | 0 | 0 | 0 | -

Compound activity (PubChem BioAssay)
